± gives the standard deviation of the averaged measurements.
The compounds below were run on (4S)-cis-verbenol A-neuron OSN class (assay: net action potential response of A-neuron (blank-subtracted) (spikes/s (Hz)); higher = stronger excitation). Details: 10 µg on filter paper; neuron: A neuron (large spike amplitude).
Method: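 Single sensillum recordings from antennal olfactory sensilla of live adult Ips typographus. Each compound was 10 µg in paraffin oil on filter paper, delivered as a 0.5 s puff. Net response = spikes in the first 0.5 s of response minus the 0.5 s pre-stimulus count, doubled to give Hz, with blank response subtracted. Values are for the large-spike A-neuron class of each of seven sensillum types that co-house the lanierone B-neuron; N = 1-4 sensilla, averaged.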

| Structure (SMILES) | net action potential response |
| --- | --- |
| C=CCc1ccc(OC)cc1 [Estragole] | -2 ± 3.5 |
| O=Cc1ccccc1 [Benzaldehyde] | 2 ± 6 |
| Cc1ccccc1 [Toluene] | 1.33 ± 6.4 |
